# Measured values from PubChem BioAssay (NCI).
# Where “and” joins values, the source holds several entries; their conditions need not be identical. Identical values can stand only once. About 79,000 compounds went through this panel and 15% of them were active in at least one assay; those are over-represented in the sample as a whole. Unmarked numbers belong to inactive results. Calls of active or inactive are those of the source. No stated cut-off is given here; in the data, active means growth inhibition above about 70%; inactive means the rest.
# Legend:
# [1] = NCI Yeast Anticancer Drug Screen. Data for the rad50 strain (AID 155);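 further: 0% = growth of vehicle-only cultures of the same strain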; settings: S. cerevisiae rad50 strain growth inhibition; at 50.0 µM; stronger effect = higher value
# Outline: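 Growth of the mutant yeast was measured after compound exposure and referenced to vehicle-treated cultures.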
# [2] = NCI Yeast Anticancer Drug Screen. Data for the mec2-1 strain (AID 157); settings: S. cerevisiae mec2-1 strain, at 50.0 µM, stronger effect = higher value
# Outline: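 Each compound was tested on mec2-1 yeast, a strain altered in DNA damage repair or cell cycle control. Growth inhibition is reported relative to vehicle.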
# [3] = NCI Yeast Anticancer Drug Screen. Data for the sgs1 mgt1 strain (AID 161);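 further: 0% = growth of cultures given vehicle only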; settings: S. cerevisiae sgs1 mgt1 strain, at 50.0 µM, stronger effect = higher value
# Outline: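 Test agents were incubated with a DNA-repair-mutant yeast strain. Growth was then read and compared against vehicle-treated controls.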
# [4] = NCI Yeast Anticancer Drug Screen. Data for the cln2 rad14 strain (AID 165);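 further: 0% = growth equal to vehicle treated cultures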; settings: S. cerevisiae cln2 rad14 strain, at 50.0 µM, stronger effect = higher value
# Outline: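 Test compounds were added to cln2 rad14 yeast cultures; inhibition of growth was then determined by comparison with vehicle treatment.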
# [5] = NCI Yeast Anticancer Drug Screen. Data for the bub3 strain (AID 167); settings: S. cerevisiae bub3 mutant strain, at 50.0 µM, stronger effect = higher value
# Outline: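 Whole-cell yeast assay. The mutant strain was incubated with compounds, and growth inhibition was determined by comparison with vehicle-treated cells.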
# [6] = NCI Yeast Anticancer Drug Screen. Data for the mlh1 rad18 strain (AID 175); settings: S. cerevisiae mlh1 rad18 strain growth inhibition; at 50.0 µM; stronger effect = higher value
# Outline: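 Inhibition values reflect reduced growth of mutant yeast versus vehicle-treated controls following compound exposure; the mutations affect DNA damage repair.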
SMILES,growth inhibition [1],growth inhibition [2],growth inhibition [3],growth inhibition [4],growth inhibition [5],growth inhibition [6]
CN1CCC23c4c5cc(-c6cc7c8c(c6O)OC6C(O)C=CC9C(C7)N(C)CCC896)c(O)c4OC2C(O)C=CC3C1C5 (stereo not drawn),-5.2% and 0.8%,-10.7% and -11.2%,1.9% and 2.85%,-13.2% and 4.85%,-4.45% and 7.4%,-4.8% and 1.75%
CCCCCCCCCCOC(=O)CC(C)=O.CCCCCCCCCCOC(=O)CC(C)=O.[Ni+2],-37.5%,-9.3%,-26.4%,-45.1%,2.3%,-39%
O=C(O)c1ccc(I)cc1.[Ni],82.8% (active),5.7%,57.1%,8.85%,85% (active),30%
O=C(CC([Se]c1ccccc1)c1ccccc1)c1ccccc1 (stereo not drawn),98% (active),88.8% (active),95.7% (active),89.4% (active),93.7% (active),98% (active)
CC(=O)CC(C)=O.[In],23.8%,42.6%,34.5%,29.4%,27.6%,2.65%
CC(C)c1ccc(-n2c(=S)[nH]c3ccccc3c2=O)cc1,-16.3%,-7%,-13.8%,-25%,-5.7%,13.8%
O=S1(=O)c2ccccc2-c2ccccc21,-5%,-7.95%,-13.8%,-3.5%,-11.6%,5.65%
COc1cc(C(c2c(O)c3ccccc3oc2=O)c2c(O)c3ccccc3oc2=O)cc(OC)c1OC,-2.1%,-8.15%,-10.2%,0.9%,-11.7%,-2.85%
O=[N+]([O-])c1ccc(C#Cc2ccc(N(CCCl)CCCl)cc2)cc1,1.95%,-8.85%,7.5%,-65.5%,9.2%,-3.95%
CCC[N+](CCC)(CCC)CCC.[Ni+2].[SH2+]C([SH2+])=Nc1ccccc1.[SH2+]C([SH2+])=Nc1ccccc1,24.1%,18.9%,9.6%,-20.9%,4.7%,30.1%
c1ccc2c(c1)oc1ccccc12,2.05%,11.3%,7.2%,-64.5%,4%,-4.1%
CCOP(=O)(OCC)/C(=C/c1cccs1)CC(C)=O,7.8%,-57.6%,-27.9%,14.6%,-25.9%,-76%
Cc1cc(NN=O)nc(C)n1,-3.05%,-4.05%,-1.35%,-14.4%,-1.8%,5.7%
N/N=C(\N)c1nn[nH]n1,-9.55%,-12.4%,-12.7%,-6.05%,12.9%,-11.9%
NC(=S)Nc1ccccc1,9.75%,-18%,-24.4%,-11.1%,8.65%,5.6%
C[P+](C)(C)C,15.6% and -6.8%,-17.2% and 7.3%,-6.6% and 1.45%,1.4% and -5.8%,12% and -17.4%,-26.9% and -6.85%
CP1(=S)CC[C@H]2C3=C(CC[C@@H]21)CC(=O)CC3 (stereo partly drawn),14.4%,14.6%,11.3%,52.9%,2.9%,16.9%
ClC1=C(Cl)C2(Cl)C3C(C4(Cl)C(Cl)=C(Cl)C3(Cl)C4(Cl)Cl)C2(Cl)C1(Cl)Cl (stereo not drawn),-1.7%,-6.05%,9%,-71%,-2.4%,-11.8%
CCC[CH2][Sn]([I])([CH2]I)[CH2]CCC,98.5% (active),99.1% (active),99% (active),98.6% (active),98.8% (active),98.5% (active)

SMILES,growth inhibition [1],growth inhibition [2],growth inhibition [3],growth inhibition [4],growth inhibition [5],growth inhibition [6]
CCCCP(=O)(CCCC)CCCC.CCCCP(=O)(CCCC)CCCC.CCCCP(=O)(CCCC)CCCC.CCCCP(=O)(CCCC)CCCC.[Ce+3].[O-][Cl+3]([O-])([O-])O,43.9%,36.3%,30.6%,33.9%,62.1%,42.4%
COc1cc(C(CN)N(C)C)cc(OC)c1OC (stereo not drawn),-42.6%,-48.7%,-14.9%,14.4%,-0.9%,-8.65%
O=c1c2ccccc2oc2ccccc12 (tested in a mixture with another compound),18.9%,17.7%,11.7%,10.2%,23.2%,17.1%
CNC(=O)C(CC(C)[N+](C)(C)C)(c1ccccc1)c1ccccc1 (stereo not drawn),14.2%,8.4%,14.5%,17.9%,4.85%,11.4%
CO/N=C1\CC(C)N2C(=O)C(C(C)C)NC(=O)C(NC(=O)c3c4nc5c(C(=O)NC6C(=O)NC(C(C)C)C(=O)N7C(C)CC(O)C7C(=O)N(C)CC(=O)N(C)C(C(C)C)C(=O)OC6C)ccc(C)c5oc-4c(C)c(=O)c3N)C(CO)OC(=O)C(C)N(C)C(=O)CN(C)C(=O)C12 (stereo not drawn),23.1%,-18.8%,9.35%,20%,-3.9%,8.45%
CC(C)N1CCc2cc3c(cc2C1)OCO3,9.8%,11.1%,1.3%,1.25%,-17.5%,23%
CNC(=O)Oc1cccc2c1C(=O)OC2=O,-2.7%,4.25%,-6.55%,-25.1%,2.15%,7.1%
O=[N+]([O-])c1ccc(/C=N\NP(Br)(c2ccccc2)(c2ccccc2)c2ccccc2)cc1,15.4%,0.3%,26.9%,3.95%,-2.5%,4.75%
CCN1C(=O)NC(=O)C(CC)(N2CCCCC2)C1=O (stereo not drawn),10.7%,7.95%,5%,15%,2.55%,25.4%
O=P(O)(O)CCCP(=O)(O)O.[Zn+2],-10.9%,-27.4%,-7.05%,-6.1%,-12.7%,29.1%
COc1ccc(C=C2C(=O)NC(=O)NC2=O)cc1OC,10.7%,-0.6%,22.2%,8.8%,-11.8%,23.9%
O=C(CCl)N(CCO)CCO,-0.85%,1.5%,-2.4%,-30.7%,6.3%,0.95%
CCCCCCCCCCCCC(=O)O.[Pb],1.45%,10.2%,-14.4%,24.2%,-2.05%,3.35%
CCOC(=O)Cc1ccccc1,24.1%,-5.85%,-1.95%,-2.05%,9.25%,23.8%
ClCCN(CCCl)c1ccc(N=Cc2ccccc2)cc1,24.9%,17%,7.35%,4.3%,19.4%,44.6%
CC1=CC2OC3CC(OC(=O)/C=C/C=C/C(OCCC4=CC(=O)OC4)C(C)O)C(C)(C2(CO)CC1)C31CO1 (stereo not drawn),31.8%,-0.7%,11.6%,25.2%,8.5%,-2.2%
CN(C)P(=O)(N(C)C)N(C)CO,6.35%,6.05%,25.4%,7.35%,18.2%,4.6%
O=P1(CCBr)NCCCO1 (stereo not drawn),-5.25%,14.6%,-3.6%,-59.4%,-10.4%,7.5%
CCC(Cl)COP(=O)(OCC(Cl)CC)O/C(C)=C(\C)OP(=S)(OCC(Cl)CC)OCC(Cl)CC (stereo not drawn),86.5% (active),93.2% (active),93.8% (active),99.2% (active),98.8% (active),96.8% (active)
